# Screening results (PubChem)
# In the library only some 19% were active in any assay of this set; here they are far more common.
# KB-V1 MDR tox – KB-V1 MDR subline cytotoxicity; KB-V1 MDR cells viability, CellTiter-Glo, 72 h; Potency, µM (titrated, usually from 46.1 µM), hits mostly cytotoxic; actives 3.4% (n = 400,000); also: nearly all actives have a fitted effect of over 60% in size
#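 In this primary screen, KB-V1 cells overexpressing P-gp are incubated with library compounds (lowest to highest concentration) for 72 h at 37 degrees C before a luminescent ATP viability read.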
# DT40 TDP1 no CPT – qHTS for Inhibitors of human tyrosyl-DNA phosphodiesterase 1 (TDP1): qHTS in cells in absence of CPT. DT40 Tdp1-/- hTDP1 cells, no CPT, ATP luminescence, 48 h. Potency, µM (titrated, usually from 46.2 µM), inactives show top-dose activity change, negative = growth inhibition, hits mostly inhibitors. actives 15% (n = 420,000). AID 686978, 2013; also: nearly all actives have a fitted effect of over 55% in size
#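 No-CPT arm: Tdp1-/-;hTDP1 DT40 cells (400/well) plus compounds, incubated ≥48 hr at 37 °C. Readout CellTiter-Glo luminescence.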
# HT1080-NT tox – kills 2HG-producing HT-1080-NT fibrosarcoma cells; Potency, µM (series often up to 46.1 µM), without a hit: top-dose activity, negative = less viability, actives largely listed as cytotoxic; actives 1.6% (n = 360,000); HT-1080-NT fibrosarcoma viability, CellTiter-Glo ATP luminescence, 48 h;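 also: NT is the 2HG producing partner of a matched IDH1 knockdown line; 0% = DMSO-treated cells and -100% = media-only wells without cells; nearly all actives have a fitted effect of over 55% in size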
#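 HT-1080-NT fibrosarcoma cells (2HG-overproducing), 750 cells/well in RPMI with 5% FBS, dosed after 2 h and incubated 48 h at 37C. CellTiter-Glo luminescence normalized to DMSO and no-cell wells; concentration-response curves fitted and classed.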
# HT1080 IDH1KD tx – kills HT-1080 cells with IDH1 knockdown. HT-1080 IDH1 knockdown viability, ATP luminescence, 48 h. Potency, µM (series often up to 46.1 µM), for the others: at the highest dose activity, negative = toxicity, actives largely listed as cytotoxic. actives 2% (n = 360,000);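 also: 0% = DMSO wells and -100% = cell-free medium wells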
#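 IDH1KD HT-1080 cells, 750/well, RPMI + 5% FBS; compound pinned after 2 h settling; 48 h, 37 °C; CellTiter-Glo luminescence; % activity normalised to DMSO and no-cell wells; curves fitted, classed by r2 and efficacy.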
# TDP1 cell CPT – growth inhibition of DT40 Tdp1-/-;hTDP1 cells with camptothecin (screen for TDP1 inhibitors); chicken DT40 Tdp1-/-;hTDP1 cells + 20 nM CPT, ATP luminescence, 48 h; Potency, µM (doses to about 46.2 µM), without a hit: top-dose activity change, negative = growth inhibition, most hits filed as inhibitors; actives 12% (n = 420,000); AID 686979; also: nearly all actives have a fitted effect of over 55% in size
#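 Cell growth measured by CellTiter-Glo luminescence after a minimum 48 h, 37 C compound exposure with 20 nM CPT in Tdp1-knockout DT40 cells stably expressing hTDP1, seeded 400/well; qHTS titration format.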
# KB-3-1 tox – KB-3-1 parental cell cytotoxicity; KB-3-1 viability, CellTiter-Glo ATP luminescence, 72 h; actives 1.4% (n = 400,000); AID 1347075; Potency, µM (top dose mostly 46.1 µM), hits mostly cytotoxic; also: nearly all actives have a fitted effect of over 60% in size
#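 Multi-concentration cytotoxicity screen in KB-3-1 cells grown in DMEM lacking phenol red with 10% FBS. After 72 h at 37 °C with compound, ATP-dependent luminescence was recorded.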
# An asterisk follows results filed as active; i = inactive; ? = inconclusive; nt = no result shown; [ ] = dose if it differs, or a comment. Calls follow the shape of the dose curve; as a rule, active = well fitted curve in the direction sought with a large enough effect; inconclusive = small, poorly fitted or top-dose-only effect, or another doubt; inactive = no such curve, though single readings can be large; an effect the other way counts as inactive or inconclusive. Unless noted, % is scaled to controls: 0 for no effect and ±100 for the full control effect; potency is read from the fitted curve at half-maximal effect.
SMILES,KB-V1 MDR tox,DT40 TDP1 no CPT,HT1080-NT tox,HT1080 IDH1KD tx,TDP1 cell CPT,KB-3-1 tox
O=C1NC[C@H](CCCCN2CCN(CC3CCCCC3)C(=O)C2=O)N(Cc2ccccc2)C1=O,i,-21%,22%,13%,-1%,i
Cc1cc(C)nc(N2C(=O)CC(C(C)c3ccccc3)C2=O)n1 (stereo unspecified),i,-17%,9%,7%,5%,i
O=C(c1[nH]c(C(F)(F)F)nc1-c1ccccc1)N1CCN(C/C=C/c2ccccc2)CC1,i,-18%,21%,10%,5%,i
CC(C)Cn1c(SCC(=O)Nc2ccc3[nH]c(=O)[nH]c3c2)nc2ccccc2c1=O,i,?,-24%,-17%,?,i
Oc1ccc(NC(=S)N=Nc2c(O)[nH]c3ccc(Br)cc23)cc1,?,23µM*,?,21µM*,-78%,i
O=C(CN1C(=O)NC(CCc2ccccc2)C1=O)Nc1cccc(Br)c1 (stereo unspecified),i,16µM*,-10%,-8%,?,i
CCOc1ccc2nc(NC(=O)CSc3nc4cccnc4n3C)sc2c1,i,3.3µM*,?,?,8.2µM*,i
CC(=O)N1CCc2cc(S(=O)(=O)Nc3ccc(C)cc3C)ccc21,i,-24%,-10%,-4%,?,i
C(=C\c1ccc2ccccc2n1)/c1ccccc1,i,?,?,?,?,?
Cc1ccc(-c2noc(-c3ccccc3NC(=O)C3CC(=O)N(c4ccc(C)cc4)C3)n2)cc1 (stereo unspecified),i,-18%,nt,nt,-14%,i
CC1CCCN(C(=O)COC(=O)c2cc(-c3cccs3)nn2-c2ccccc2)C1 (stereo unspecified),i,-24%,-4%,0%,4%,i
COc1cc(/C=N/NC(=O)c2sc(N)c(C#N)c2C)ccc1O,i,15µM*,-2%,-2%,?,i
Cc1ccc(C2NC(=O)CCC2[N+](=O)[O-])cc1 (stereo unspecified),i,?,21%,0%,18µM*,i
Cc1cc(C)n2c(SC(C)C(=O)NC3(C#N)CCCCC3)nnc2n1 (stereo unspecified),i,14%,4%,-4%,1%,i
CC(C)C[C@H]1CNC(=S)N1C[C@H]1CCCN1C[C@H](Cc1ccc(O)cc1)N1C[C@H](Cc2ccc(O)cc2)N(CC2CCCCCC2)C1=S,?,6.5µM*,12µM*,13µM*,4.6µM*,?
CCN(CC)C(=O)C1=C(C)N(CCCOC)C(=O)C(CC(=O)NC(c2ccccc2)c2ccccc2)C1 (stereo unspecified),i,7.3µM*,0%,-1%,5.8µM*,i
O=C(C1CCC(=O)N(C2CC2)C1)N1CCN(c2ccccc2Cl)CC1 (stereo unspecified),i,6%,11%,4%,6%,i
CCCC(C)C(=O)Nc1nc(C)c(-c2csc(Nc3cc(Cl)ccc3C)n2)s1 (stereo unspecified),i,?,-5%,-6%,?,?
O=C(NCN1CCc2ccccc2C1)c1ccccc1,i,11%,-3%,20%,-19%,i
COc1cccc(N2CCN(C(=O)C3Cc4ccccc4N3C(C)=O)CC2)c1 (stereo unspecified),i,-26%,nt,nt,?,i
CCCCn1c(CCC)nc([N+](=O)[O-])c1Sc1ccc(Cl)cn1,i,?,-13%,-3%,18µM*,?
O=CNc1cc(-c2ccoc2)cn2c(-c3ccc(F)cc3)cnc12,?,23µM*,-21%,?,13µM*,i
CC1(c2nnc(-c3ccccc3)o2)CC(c2ccc(Cl)cc2)=NO1 (stereo unspecified),i,-28%,2%,5%,-11%,i
CCOC(=O)c1ccc(NC(=O)C2CCCN(c3ncnc4onc(-c5ccc(F)cc5)c34)C2)cc1 (stereo unspecified),i,15µM*,nt,nt,21µM*,i
Cc1ccc(-c2nnc3c4ccccc4c(C)nn23)cc1NC(=O)c1ccccc1,nt,?,nt,nt,1%,nt
SMILES,KB-V1 MDR tox,DT40 TDP1 no CPT,HT1080-NT tox,HT1080 IDH1KD tx,TDP1 cell CPT,KB-3-1 tox
COc1ccc(N(CC(=O)N2CCc3ccccc32)S(=O)(=O)c2c(C)noc2C)cc1,10µM*,?,-4%,-20%,?,?
COc1ccc(-c2nc3ccccc3n2Cc2ccc(C)cc2)cc1,i,?,?,?,16µM*,i
CCCN(C(=O)CCn1cnc2onc(-c3ccc(F)cc3)c2c1=O)c1ccccc1C,i,16µM*,nt,nt,18µM*,i
CCOC(=O)CCC(=O)NNC(=O)COc1ccc(C(C)C)cc1Br,i,?,0%,5%,-4%,i
NNc1nc(-c2ccccc2)cc(-c2ccccc2O)n1,5.2µM*,?,?,13µM*,?,?
O=C(NCc1cccnc1)Nc1ccc(Br)cc1,i,13%,13%,18%,10%,i
O=c1c(CCc2ccccc2)nc2cnc(N3CCOCC3)nc2n1CCc1ccccc1,nt,27%,nt,nt,4%,nt
COc1ccc(-c2cc(OC(=O)c3ccccc3Cl)c3c(C)oc(C)c3c(=O)c2)cc1OC,i,?,nt,nt,23µM*,i
COC(=O)c1cc(C(=O)c2ccc(Cl)cc2)n2c(=O)/c(=C\N(C)C)sc12,?,-12%,-8%,0%,?,8.2µM*
CC(=O)c1cccc(NC(=O)CSc2ncc(C(=O)Nc3ccccc3)c(=O)n2C)c1,i,7.3µM*,-4%,-1%,7.3µM*,i
O=C(NCc1ccccc1Cl)C1CCCN(c2ncnc3c2nc2n3CCCCC2)C1 (stereo unspecified),i,?,-15%,8%,?,i
Cc1ccccc1OCC(=O)Nc1cccc(NC(=O)c2ccco2)c1,i,?,2%,0%,?,i
CCc1cccc(Nc2ncnc3onc(-c4ccc(F)cc4)c23)c1,i,16µM*,nt,nt,23µM*,i
CCSc1nnc2c(n1)OC(C)(C)Nc1ccccc1-2,i,?,-14%,3%[9.24 µM],-22%,i
